Test [1] concerns zebrafish Estrogen Receptor (ESR2A), gene 317734. The test is described as follows: ATG_zfER2a_XSP1: Attagene TRANS-FACTORIAL Multi-Species (XSP1) HepG2 Assay for zebrafish Estrogen Receptor (ESR2A) (AID 2283778). The method, then:
(§1) ATG_XSP1_multi-species_TRANS is a cell-based, multiplexed assay created by modifying the existing Attagene TRANS-FACTORIAL system to include a panel of nuclear receptors from some or all the following species: human (Homo sapiens), mouse (Mus musculus), frog (Xenopus laevis), zebrafish (Danio rerio), chicken (Gallus gallus), and turtle (Chrysemys picta). The […] format uses HepG2, a human liver cell line, with measurements taken at 24 hours after chemical dosing in a 24-well plate. Xsp1 included 3 nM 6-alpha-fluorotestosterone to partially stimulate the androgen receptor.ATG_zfER2a_XSP1 is one of 29 assay components measured or calculated from the ATG_XSP1_multi-species_TRANS assay. It is designed to make measurements of mRNA induction, a form of inducible reporter, as detected with fluorescence intensity signals by Reverse transcription polymerase chain reaction (RT-PCR) and Capillary electrophoresis technology.The assay endpoint ATG_zfER2a_XSP1 was analyzed in the positive analysis fitting direction relative to DMSO as the negative control and baseline of activity. […] Furthermore, this assay endpoint can be referred to as a primary readout, because this assay has produced multiple assay endpoints where this one serves a reporter gene function. […]

For test [2], the target named is chicken Estrogen Receptor (ESR1), ESR1 (gene 396099) (UniProt P06212). The test is described as follows: ATG_chERa_XSP1: Attagene TRANS-FACTORIAL Multi-Species (XSP1) HepG2 Assay for chicken Estrogen Receptor (ESR1) (AID 2283779). In outline:
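HepG2 cells transiently transfected with multiplexed GAL4-UAS reporter units expressing chimeric NR-Gal4 proteins; 3 nM 6-alpha-fluorotestosterone present. Reporter mRNA measured 24 h after dosing by RT-PCR, FAM labelling, HpaI digest and capillary electrophoresis; gain of signal versus DMSO.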

Test [3] concerns the target Estrogen receptor (Homo sapiens) (UniProt P03372). The test is described as follows: ATG_hERa_XSP1: Attagene TRANS-FACTORIAL Multi-Species (XSP1) HepG2 Assay for human Estrogen Receptor (ESR1) (AID 2283780). In outline:
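HepG2 cells transiently transfected with GAL4-UAS reporter units and chimeric NR-Gal4 constructs; 24 h after dosing, reporter mRNA quantified by RT-PCR and capillary electrophoresis. Medium contained 3 nM 6-alpha-fluorotestosterone; activity fitted as gain-of-signal versus DMSO.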

Test [4] has as its system turtle Estrogen Receptor (ESR1), gene 101933533. The test is described as follows: ATG_trERa_XSP1: Attagene TRANS-FACTORIAL Multi-Species (XSP1) HepG2 Assay for turtle Estrogen Receptor (ESR1) (AID 2283781). The method, boiled down: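 HepG2 cells transiently transfected with GAL4-UAS reporter units and chimeric NR-Gal4 constructs, dosed for 24 h with 3 nM 6-alpha-fluorotestosterone present. Reporter mRNA was quantified by RT-PCR, fluorescent labelling and capillary electrophoresis, with gain of signal fitted relative to DMSO.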

For test [5], the target named is Estrogen receptor beta (Homo sapiens) (UniProt Q92731). In words: ATG_hERb_XSP1: Attagene TRANS-FACTORIAL Multi-Species (XSP1) HepG2 Assay for human Estrogen Receptor (ESR2) (AID 2283788). The method, then: as §1, with “receptor.ATG_hERb_XSP1” for “receptor.ATG_zfER2a_XSP1”, “ATG_hERb_XSP1” for “ATG_zfER2a_XSP1”
Chain of Estrogen receptor beta (Homo sapiens) (Q92731 whole entry, looked up): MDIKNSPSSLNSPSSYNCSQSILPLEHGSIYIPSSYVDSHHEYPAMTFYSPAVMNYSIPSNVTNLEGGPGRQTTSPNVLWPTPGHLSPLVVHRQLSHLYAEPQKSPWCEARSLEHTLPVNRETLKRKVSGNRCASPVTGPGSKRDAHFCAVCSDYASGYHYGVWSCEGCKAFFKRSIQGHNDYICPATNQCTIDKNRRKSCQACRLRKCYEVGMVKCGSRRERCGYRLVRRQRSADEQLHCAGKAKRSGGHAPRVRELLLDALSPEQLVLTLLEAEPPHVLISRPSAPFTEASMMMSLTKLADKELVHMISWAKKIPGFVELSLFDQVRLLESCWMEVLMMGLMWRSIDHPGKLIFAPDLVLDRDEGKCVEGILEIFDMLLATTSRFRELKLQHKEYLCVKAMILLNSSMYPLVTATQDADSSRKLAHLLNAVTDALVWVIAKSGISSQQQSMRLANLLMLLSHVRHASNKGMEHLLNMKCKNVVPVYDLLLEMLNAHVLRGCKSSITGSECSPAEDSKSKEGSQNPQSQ
Test [6] is described as follows: ATG_M_06_XSP1: Attagene TRANS-FACTORIAL Multi-Species (XSP1) HepG2 Assay for M06 Transcription Factor (Internal Marker) (AID 2283790). In outline: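 Transfected HepG2 multi-reporter system treated 24 h in the presence of 3 nM 6-alpha-fluorotestosterone. The M06 internal marker transcript was quantified by RT-PCR with capillary electrophoresis as a background control, and gain of signal was scored versus DMSO.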

Test [7] can be described thus: ATG_M_61_XSP1: Attagene TRANS-FACTORIAL Multi-Species (XSP1) HepG2 Assay for M61 Transcription Factor (Internal Marker) (AID 2283797). The method, boiled down: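 HepG2 cells transiently transfected with multiplexed GAL4-driven reporter units, dosed 24 h with 3 nM 6-alpha-fluorotestosterone present. Reporter mRNA quantified by RT-PCR, 6-FAM labelling, HpaI digestion and capillary electrophoresis; internal-marker background control, gain of signal versus DMSO.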

Results on one compound are retold here after PubChem BioAssay (EPA / NIEHS).

As usually defined, the AC50 is the concentration at which the activity in the assay is half-maximal.

Records with an inconclusive call do not appear. Activity calls are given as the source filed them. Rule for the calls: active = hit-call score of the fitted dose curve at least 0.9, where 1 is the maximum; inconclusive = response in the unintended direction; inactive = score below 0.9.

Chain of chicken Estrogen Receptor (ESR1), ESR1 (gene 396099) (P06212 whole entry, looked up, the tested form may be a part): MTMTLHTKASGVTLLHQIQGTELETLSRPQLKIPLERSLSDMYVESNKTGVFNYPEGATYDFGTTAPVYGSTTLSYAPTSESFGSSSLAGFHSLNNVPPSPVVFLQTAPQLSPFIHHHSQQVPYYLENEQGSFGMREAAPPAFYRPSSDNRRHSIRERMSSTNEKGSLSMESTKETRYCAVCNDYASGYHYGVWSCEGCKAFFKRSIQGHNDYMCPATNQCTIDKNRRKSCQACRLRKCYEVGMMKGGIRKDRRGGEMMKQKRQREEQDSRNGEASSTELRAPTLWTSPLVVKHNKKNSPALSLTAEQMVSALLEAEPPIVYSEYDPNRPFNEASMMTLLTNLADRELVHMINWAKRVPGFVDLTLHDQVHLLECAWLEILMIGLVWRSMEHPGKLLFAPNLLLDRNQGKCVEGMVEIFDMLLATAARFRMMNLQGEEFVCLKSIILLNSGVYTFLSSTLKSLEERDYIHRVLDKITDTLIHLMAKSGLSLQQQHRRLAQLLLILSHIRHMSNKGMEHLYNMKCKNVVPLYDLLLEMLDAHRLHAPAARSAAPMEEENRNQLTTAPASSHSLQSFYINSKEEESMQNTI
Chain of Estrogen receptor (Homo sapiens) (P03372 whole entry, looked up, the tested form may be a part): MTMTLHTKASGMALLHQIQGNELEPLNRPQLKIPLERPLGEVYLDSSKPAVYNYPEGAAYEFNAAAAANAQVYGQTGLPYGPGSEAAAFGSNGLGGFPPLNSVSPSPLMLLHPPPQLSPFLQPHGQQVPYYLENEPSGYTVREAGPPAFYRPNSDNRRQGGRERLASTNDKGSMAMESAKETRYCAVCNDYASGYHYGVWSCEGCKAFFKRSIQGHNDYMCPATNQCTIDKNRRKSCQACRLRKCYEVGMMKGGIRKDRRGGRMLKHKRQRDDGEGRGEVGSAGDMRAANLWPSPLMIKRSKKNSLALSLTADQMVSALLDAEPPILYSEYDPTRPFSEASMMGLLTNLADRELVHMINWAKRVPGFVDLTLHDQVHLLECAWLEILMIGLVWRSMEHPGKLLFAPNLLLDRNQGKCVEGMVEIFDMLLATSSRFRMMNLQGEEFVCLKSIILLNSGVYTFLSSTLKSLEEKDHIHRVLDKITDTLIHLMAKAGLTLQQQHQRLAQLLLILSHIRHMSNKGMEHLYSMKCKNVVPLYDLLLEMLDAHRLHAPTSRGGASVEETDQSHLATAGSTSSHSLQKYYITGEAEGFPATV

Consider `CN(CCOc1ccc(CC2SC(=O)NC2=O)cc1)c1ccccn1` (configuration not stated), for which the compound was classed as inactive in test [1], in test [3], in test [5], in test [6] and in test [7]. Besides, the AC50 was 35.3 nM (active) in test [2] and 37.2 nM (active) in test [4].
